Calls of active or inactive are those of the source.
What was measured:
Albumin (Bos taurus) = Albumin (Bos taurus) (UniProt P02769); assay: compounds binding labelled BSA control protein – biochemical, small-molecule microarray, Alexa647 label, 635/667 nm fluorescence, artefact control for SMM control protein annotation, profiling panel (AID 1118); settings: BSA-A647 binding, fluorescence 635 nm, higher = more signal;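 note: score merges 667 nm emission intensity and signal-to-noise per printed compound spot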
[1] = probe aXIP binding to arrayed compounds – biochemical, NeuroSMM set, 635/667 nm fluorescence, primary screen (AID 1119); settings: small-molecule microarray, higher = more signal, called active from +8 up or from −8 down;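 note: probe is the protein aXip251-270 applied at 1 µg/mL to compound-printed slides; binding of probe to printed compounds measured as 667 nm fluorescence plus signal to noise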
[2] = probe aNOTCH3 binding on compound microarray – biochemical, small-molecule microarray, 635/667 nm fluorescence, primary screen (AID 1120); settings: higher = more signal;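 note: probe is a biotin-tagged antibody raised against NOTCH3 rather than NOTCH3 protein; score merges spot fluorescence near 667 nm with spot signal to noise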
[3] = probe aNOTCH2 binding on compound microarray – biochemical, small-molecule microarray, 635/667 nm fluorescence, primary screen (AID 1121); settings: higher = more signal;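 note: score merges feature fluorescence read at 667 nm with its signal to noise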
[4] = target: Carbonic anhydrase 2 (Homo sapiens) (UniProt P00918); assay: compounds binding carbonic anhydrase 2 – biochemical, small-molecule microarray, Alexa647-labelled CAII, profiling panel (AID 1122); settings: CAII-A647 binding fluorescence, higher = more signal
[5] = COS7 lysate on small-molecule microarray, probe aHis, 635 nm (AID 1123); settings: COS7 cell lysate, fluorescence, higher = more signal;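 note: z-score combines 667nm fluorescence intensity with signal-to-noise per printed compound spot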
[6] = probe aLAP1 signal on lysate-treated microarray – cell lysate, small-molecule microarray, COS7 lysate, primary screen (AID 1124); settings: probe aLAP1, fluorescence, higher = more signal;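 note: lysate comes from COS7 cells expressing LAP1 and is applied at 0.3 µg/mL; score merges spot fluorescence near 667 nm with signal-to-noise over triplicate slides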
Sam68 (KHDRBS1) = assay: compounds binding KHDRBS1 protein – biochemical, small-molecule microarray, 635 nm fluorescence, primary screen (AID 1125); settings: higher = more signal;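 note: score merges 667 nm channel intensity with signal to noise over triplicate slides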
[7] = system: Chordin-like protein 2 (CHRDL2); assay: compounds binding chordin-like 2 – biochemical, small-molecule microarray, 635 nm fluorescence, primary screen (AID 1126); settings: fluorescence 635 nm, higher = more signal;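 note: printed compound slides probed with Chrdl2 protein at 4 µg/mL for 1 h at 4 C; score merges 667 nm emission intensity with signal to noise over three replicate slides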
[8] = target: Concanavalin-A (Canavalia ensiformis) (UniProt P02866); assay: compounds binding concanavalin A lectin – biochemical, small-molecule microarray, Alexa647 label, 635 nm, artefact control for SMM control protein annotation, primary screen (AID 1127); settings: ConA-A647 binding fluorescence, higher = more signal;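 note: z combines 667 nm emission intensity with signal-to-noise across three replicate slides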
[9] = compounds binding Alexa647 anti-His antibody – biochemical, small-molecule microarray, 635 nm fluorescence, artefact control for SMM control protein annotation, primary screen (AID 1128); settings: higher = more signal;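 note: score merges feature fluorescence with signal-to-noise for each printed compound spot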
[10] = system: Human papillomavirus type 1a E7 protein (residues 1-88); assay: HPV1a E7 small-molecule binders, primary screen, biochemical, small-molecule microarray, residues 1-88, 635 nm (AID 1129); settings: small-molecule microarray binding, fluorescence 635 nm; higher = more signal
[11] = target: Focal adhesion kinase 1 (Homo sapiens) (UniProt Q05397); assay: PTK2 protein binding on printed compound slides – biochemical, small-molecule microarray, 635/667 nm fluorescence, BSA, DTT, primary screen (AID 1130); settings: 635 nm fluorescence, higher = more signal;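 note: composite of spot emission at 667 nm and signal to noise over triplicate slides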
[12] = system: Fibrinogen (Alexa647-labelled); assay: Alexa647-fibrinogen binding to printed small molecules – biochemical, small-molecule microarray, 635/667 nm fluorescence, artefact control for SMM control-protein annotation, profiling panel (AID 1131); settings: fibrinogen-A647 binding fluorescence, higher = more signal;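 note: z-score merges 667 nm fluorescence with per-spot signal-to-noise over triplicate slides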
[13] = target: Follistatin (Homo sapiens) (UniProt P19883); assay: FST protein binding to printed compounds – biochemical, small-molecule microarray, 635/667 nm fluorescence, primary screen (AID 1132); settings: 635 nm fluorescence, higher = more signal
[14] = target: Fibroblast growth factor 2 (Homo sapiens) (UniProt P09038); assay: basic fibroblast growth factor binding to printed compounds – biochemical, small-molecule microarray, 635/667 nm fluorescence, primary screen (AID 1133); settings: FGF2, fluorescence 635/667, higher = more signal
[15] = JC-1 mitochondrial potential readout, lung cancer cells – cell-based, A549, JC-1 fluorescence, basal, 24 h, 100 nL, profiling panel (AID 1138); settings: higher = more signal;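 note: A549 lung adenocarcinoma cells under basal conditions with no added stimulus; test concentration not given here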
Lefty1 = Lefty1 protein binding to printed compounds – biochemical, small-molecule microarray, 635/667 nm fluorescence, primary screen (AID 1139); settings: fluorescence 635/667, higher = more signal
[16] = system: wheat germ agglutinin (Triticum aestivum), Alexa647-labelled; assay: Alexa647-WGA lectin binding to printed small molecules – biochemical, small-molecule microarray, 635/667 nm fluorescence, artefact control for SMM control-protein annotation, profiling panel (AID 1140); settings: WGA-A647 binding, 635 nm fluorescence, higher = more signal;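 note: score merges 667 nm feature emission with signal to noise over triplicate slides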
[17] = target: Luciferin 4-monooxygenase (Photinus pyralis) (UniProt P08659); assay: inhibition of purified Photinus pyralis luciferase – biochemical, luminescence, purified enzyme, 2006 set, primary screen (AID 1141); settings: purified firefly luciferase, SteadyGlo luminescence, 30 min; higher = more signal, called active from +8 up or from −8 down;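 note: cell-free assay with purified firefly luciferase at 100 ng per well in PBS; test concentration not given here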
Sequence of Luciferin 4-monooxygenase (Photinus pyralis) (P08659 whole entry, looked up): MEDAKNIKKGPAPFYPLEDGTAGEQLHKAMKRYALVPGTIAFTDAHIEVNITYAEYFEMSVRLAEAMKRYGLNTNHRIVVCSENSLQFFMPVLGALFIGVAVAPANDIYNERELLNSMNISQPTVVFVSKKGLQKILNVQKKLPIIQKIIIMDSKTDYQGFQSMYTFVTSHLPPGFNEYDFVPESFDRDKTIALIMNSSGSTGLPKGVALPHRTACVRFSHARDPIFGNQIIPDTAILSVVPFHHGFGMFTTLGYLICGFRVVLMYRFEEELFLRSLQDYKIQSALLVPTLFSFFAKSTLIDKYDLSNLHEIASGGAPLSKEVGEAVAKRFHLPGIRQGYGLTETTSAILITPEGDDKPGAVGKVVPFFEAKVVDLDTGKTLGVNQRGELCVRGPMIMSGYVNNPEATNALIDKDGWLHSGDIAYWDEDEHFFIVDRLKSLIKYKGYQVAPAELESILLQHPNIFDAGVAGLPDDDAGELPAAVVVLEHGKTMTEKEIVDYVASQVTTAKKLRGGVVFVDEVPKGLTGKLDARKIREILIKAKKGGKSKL

Sequence of Albumin (Bos taurus) (P02769 whole entry, looked up): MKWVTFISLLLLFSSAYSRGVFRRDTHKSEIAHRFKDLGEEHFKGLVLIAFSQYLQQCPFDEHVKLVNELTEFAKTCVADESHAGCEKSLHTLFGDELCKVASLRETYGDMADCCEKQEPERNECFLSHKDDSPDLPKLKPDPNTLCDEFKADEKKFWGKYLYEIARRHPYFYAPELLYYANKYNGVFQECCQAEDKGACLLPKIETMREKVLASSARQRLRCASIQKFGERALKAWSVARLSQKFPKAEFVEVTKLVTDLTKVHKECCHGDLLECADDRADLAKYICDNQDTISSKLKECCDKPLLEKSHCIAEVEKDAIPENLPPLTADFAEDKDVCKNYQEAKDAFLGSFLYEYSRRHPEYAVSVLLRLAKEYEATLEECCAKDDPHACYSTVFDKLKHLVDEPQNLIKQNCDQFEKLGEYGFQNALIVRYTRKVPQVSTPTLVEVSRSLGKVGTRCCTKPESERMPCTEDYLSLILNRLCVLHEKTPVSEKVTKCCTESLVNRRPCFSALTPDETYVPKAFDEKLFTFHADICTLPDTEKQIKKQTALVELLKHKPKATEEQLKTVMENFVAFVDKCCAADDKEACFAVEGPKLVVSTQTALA
Sequence of Fibroblast growth factor 2 (Homo sapiens) (P09038 whole entry, looked up): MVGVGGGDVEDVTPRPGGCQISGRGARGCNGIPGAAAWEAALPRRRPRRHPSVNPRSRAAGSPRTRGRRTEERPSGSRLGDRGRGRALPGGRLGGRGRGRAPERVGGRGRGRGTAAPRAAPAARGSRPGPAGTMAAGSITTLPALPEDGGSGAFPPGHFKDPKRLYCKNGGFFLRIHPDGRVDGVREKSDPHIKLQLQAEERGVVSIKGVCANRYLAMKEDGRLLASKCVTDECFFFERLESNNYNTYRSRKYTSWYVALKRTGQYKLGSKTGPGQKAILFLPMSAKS
Sequence of Concanavalin-A (Canavalia ensiformis) (P02866 whole entry, looked up): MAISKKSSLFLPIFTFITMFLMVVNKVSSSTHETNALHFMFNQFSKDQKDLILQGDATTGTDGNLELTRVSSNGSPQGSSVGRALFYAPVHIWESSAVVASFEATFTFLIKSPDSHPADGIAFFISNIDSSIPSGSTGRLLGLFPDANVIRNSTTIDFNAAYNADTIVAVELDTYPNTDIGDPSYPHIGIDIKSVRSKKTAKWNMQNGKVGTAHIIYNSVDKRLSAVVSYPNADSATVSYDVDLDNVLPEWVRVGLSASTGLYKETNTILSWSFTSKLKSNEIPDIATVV
Sequence of Follistatin (Homo sapiens) (P19883 whole entry, looked up): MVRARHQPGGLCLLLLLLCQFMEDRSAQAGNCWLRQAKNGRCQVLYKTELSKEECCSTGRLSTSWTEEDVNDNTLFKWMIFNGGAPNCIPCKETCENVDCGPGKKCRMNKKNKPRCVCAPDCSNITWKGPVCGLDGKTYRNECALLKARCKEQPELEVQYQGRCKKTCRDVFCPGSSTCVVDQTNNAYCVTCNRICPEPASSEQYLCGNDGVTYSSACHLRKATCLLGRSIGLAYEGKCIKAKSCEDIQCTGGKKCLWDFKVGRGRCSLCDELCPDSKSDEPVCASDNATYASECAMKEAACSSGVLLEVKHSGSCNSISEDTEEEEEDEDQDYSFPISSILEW
Sequence of Focal adhesion kinase 1 (Homo sapiens) (Q05397 whole entry, looked up): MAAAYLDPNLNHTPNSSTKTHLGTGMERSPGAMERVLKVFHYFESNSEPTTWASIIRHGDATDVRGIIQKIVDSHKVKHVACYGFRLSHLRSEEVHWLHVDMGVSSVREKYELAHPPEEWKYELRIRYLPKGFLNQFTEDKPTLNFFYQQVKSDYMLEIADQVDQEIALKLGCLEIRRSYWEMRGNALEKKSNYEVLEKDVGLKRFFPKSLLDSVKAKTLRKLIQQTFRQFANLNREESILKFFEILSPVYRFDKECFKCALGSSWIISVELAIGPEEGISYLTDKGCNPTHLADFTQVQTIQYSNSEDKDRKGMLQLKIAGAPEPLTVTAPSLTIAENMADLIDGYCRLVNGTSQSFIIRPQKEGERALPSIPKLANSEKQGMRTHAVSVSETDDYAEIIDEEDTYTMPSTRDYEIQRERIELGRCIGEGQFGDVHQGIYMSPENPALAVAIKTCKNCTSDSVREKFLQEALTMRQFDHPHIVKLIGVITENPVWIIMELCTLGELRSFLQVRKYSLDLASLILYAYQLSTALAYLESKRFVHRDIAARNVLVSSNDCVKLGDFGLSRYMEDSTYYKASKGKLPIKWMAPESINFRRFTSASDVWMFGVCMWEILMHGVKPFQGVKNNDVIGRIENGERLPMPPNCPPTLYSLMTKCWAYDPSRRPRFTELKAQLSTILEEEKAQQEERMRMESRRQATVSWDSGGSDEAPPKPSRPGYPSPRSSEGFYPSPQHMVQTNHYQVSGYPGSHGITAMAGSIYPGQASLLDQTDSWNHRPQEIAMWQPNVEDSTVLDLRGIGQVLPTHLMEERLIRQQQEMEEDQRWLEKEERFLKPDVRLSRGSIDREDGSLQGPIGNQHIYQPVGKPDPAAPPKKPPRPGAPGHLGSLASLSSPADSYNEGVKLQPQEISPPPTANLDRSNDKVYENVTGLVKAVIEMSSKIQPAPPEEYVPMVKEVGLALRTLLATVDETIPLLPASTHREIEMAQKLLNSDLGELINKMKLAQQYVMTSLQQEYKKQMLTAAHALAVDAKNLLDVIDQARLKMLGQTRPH

Compound | composite z-score (Albumin (Bos taurus)) | composite Z-score [1] | composite z-score [2] | composite z-score [3] | composite z-score [4] | composite z-score [5] | composite z-score [6] | composite z-score (Sam68 (KHDRBS1)) | composite z-score [7] | composite z-score [8] | composite z-score [9] | composite z-score [10] | composite z-score [11] | composite z-score [12] | composite z-score [13] | composite z-score [14] | z-score [15] | composite z-score (Lefty1) | composite z-score [16] | z-score [17]
Cc1ccc(C(C)CC(O)C2C=CC3C(=O)N(C)C(=O)C3N2Nc2ccccc2)o1 (stereo not given) | 0.264 | -0.288 (inactive) | 0.318 | -0.075 | 0.656 | 0.614 | 0.0421 | 1.3 | 0.122 | 0.617 | 0.298 | 1.22 | 0.0621 | 0.655 | 0.941 | 0.482 | 0.16 | 0.497 | 1.15 | 0.226 (inactive)
[N-]=[N+]=Nc1ccccc1[C@H]1OC(c2ccc(OCCCO)cc2)=N[C@@]1(Cc1ccccc1)C(=O)NCC(O)CO (stereo not given in full) | 0.793 | 0.0774 (inactive) | 0.0372 | -0.174 | 0.444 | 3.2 | -0.142 | 0.495 | -0.832 | 0.962 | 1.67 | 1.21 | 0.0145 | 0.959 | 1.06 | -0.551 | 0.586 | -0.498 | 0.966 | -5.02 (inactive)
CN(C)CCCNC(=O)[C@@]1(C)c2ccccc2C(=O)N(Cc2ccc(OC(F)(F)F)cc2)[C@H]1c1ccc(CO)cc1 | 0.548 | 0.0333 (inactive) | -0.139 | -0.0357 | 0.706 | 1.83 | 1.03 | 0.0786 | -0.616 | -0.451 | 0.117 | 0.365 | 0.37 | 0.294 | 0.948 | 0.389 | -0.664 | -0.425 | 0.668 | 0.14 (inactive)
O=C1[C@H]2C=C(I)[C@H](C[C@@H]2OCCCCCCO)[C@@]12CO2 | 0.683 | 0.047 (inactive) | 0.0876 | -0.112 | 0.751 | -0.298 | -0.16 | -0.747 | 1.24 | -1.05 | -0.624 | -0.334 | -0.0716 | -0.312 | 1.12 | 0.888 | 0.368 | 1.07 | -0.291 | 0.683 (inactive)
COc1ccc(C(=O)Nc2cccc(CN3C(=O)[C@]4(O[C@H](CC(=O)N5Cc6ccccc6C[C@H]5CO)[C@@H]([Si](C)(C)c5ccc(OC)cc5)[C@@H]4C)c4ccccc43)c2)cc1 | -0.513 | -0.222 (inactive) | 0.0243 | -0.154 | 0.288 | 0.458 | 0.557 | 1.29 | 1.38 | 0.858 | 1.17 | 0.481 | 0.343 | 0.368 | 1.39 | 1.7 | -0.806 | 1.59 | -0.0276 | 0.429 (inactive)

From PubChem BioAssay
